Results: PubChem BioAssay AID651828 (ICCB-Longwood Screening Facility, Harvard Medical School, 2012)
Out of some 20,000 compounds screened, about 25 (0.1%) were called active. Rule as the data show it: active = % bound below about 75%; inactive = the rest. This excerpt belongs to a sample that is enriched for actives.

Each compound was assayed against Nucleoprotein (Rift valley fever virus (strain ZH-548 M12)) (UniProt P21700) (assay: inhibitors of RVFV nucleoprotein–RNA binding, primary screen, biochemical, fluorescence polarization (AID 651828)). Conditions: RVFV N-RNA binding, hits give low values, concentration not given here.
Nucleoprotein (Rift valley fever virus (strain ZH-548 M12)), sequence (P21700 whole entry, looked up): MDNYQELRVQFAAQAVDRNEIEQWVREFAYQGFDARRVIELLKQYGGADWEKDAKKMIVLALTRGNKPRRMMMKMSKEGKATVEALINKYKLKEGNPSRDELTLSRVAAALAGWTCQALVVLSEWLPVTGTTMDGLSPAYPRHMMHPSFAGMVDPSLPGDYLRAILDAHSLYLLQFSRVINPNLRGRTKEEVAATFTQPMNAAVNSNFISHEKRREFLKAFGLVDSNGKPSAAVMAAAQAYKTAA

Structure (SMILES)	% bound
Cc1cc(C(=O)Nc2ccc(C(=O)N3CCOCC3)cc2)cs1	88.4% (inactive)
CC(C)(O)C(/C=C/c1ccccc1)=N/NC(N)=O	96.4% (inactive)
O=C(C1CCCN(S(=O)(=O)c2ccccc2)C1)N1CCN(c2ccc(F)cc2)CC1 (stereo not drawn)	102% (inactive)
C/C(=N\NC1=NCCCCC1)c1ccccc1	95.3% (inactive)
COc1ccc(C(C)=CC(=O)C(C)(C)C)cc1	96.7% (inactive)
O=c1[nH]c(O)c(C=Nc2ccccc2)c(=O)[nH]1	101% (inactive)
CC1=Nc2c(ccc3cccnc23)C1(C)C	45.3% (active)
COc1ccc(-c2cc(-c3cccs3)n(-c3nc(C)cc(=O)[nH]3)n2)cc1	109% (inactive)
O=C(CC(F)(F)F)Nc1ccccn1	94% (inactive)
Cc1[nH]cc(Br)c(=O)c1OCC(=O)O	95.2% (inactive)
Cc1ccc(S(=O)(=O)NCc2csc(C)n2)c(C)c1	105% (inactive)
Cc1nc2sc(C(c3ccccc3Cl)N(C)Cc3ccccc3)c(O)n2n1 (stereo not drawn)	108% (inactive)
COC(=O)CSc1nnc2c3ccccc3n(CCc3ccccc3)c2n1	104% (inactive)
CCC(=O)N=c1sc2cc(Br)ccc2n1CCOC	101% (inactive)
CCCC(=O)N1CCN(c2ccc(NC(=O)c3cccc(C)c3OC)cc2Cl)CC1	92.1% (inactive)
CS(=O)(=O)Cc1ccccc1	97.7% (inactive)
Cc1[nH]c2ccccc2c1SCC(=O)Nc1nccs1	108% (inactive)
c1ccc2c(c1)OC1OC2Oc2ccccc21	98.8% (inactive)
O=C(Nc1ccccc1)C1CCCN(S(=O)(=O)c2ccccc2)C1 (stereo not drawn)	98.9% (inactive)
COCC(C)N=CC1=C(O)CC(C)(C)CC1=O (stereo not drawn)	94.3% (inactive)
C/C(=N/NC(=O)c1ccoc1C)c1ccc(NC(=O)c2ccco2)cc1	91.1% (inactive)
COc1ccccc1C(c1c(C)[nH][nH]c1=O)C(C#N)C#N (stereo not drawn)	95.8% (inactive)
O=C1C=C(Nc2ccccc2)C(=O)N1Cc1ccccc1	102% (inactive)
O=C1CC2(CCCC2)C(=O)N1c1ccc(S(=O)(=O)NCc2ccco2)cc1Cl	94.5% (inactive)
COC(=O)c1ccc(CN2CCCC(C)C2)cc1 (stereo not drawn)	100% (inactive)
COC(=O)C12CCC(C)(C(=O)O1)C2(C)C (stereo not drawn)	90.1% (inactive)
CCCNC1=C(c2ccc(OC)cc2)C(=O)c2ccccc21	95.2% (inactive)

Structure (SMILES)	% bound
COc1ccc(OCC(=O)Nc2ccc(CN3CCOCC3)cc2)cc1	87.6% (inactive)
Cc1ccc(C(=O)c2sc3[nH]c(=O)c(C(=O)O)cc3c2N)cc1	97.7% (inactive)
O=c1[nH]c(=S)[nH]c(O)c1C=NC12CC3CC(CC(C3)C1)C2	91.6% (inactive)
COc1cccc(-c2ccc(=O)n(CC(=O)NCc3ccccc3)n2)c1	85% (inactive)
CC[C@H](CO)Nc1nc(NCc2ccccc2O)c2ncn(C(C)C)c2n1	98.6% (inactive)
Nc1cc(-c2ccccc2)[nH]n1	94.5% (inactive)
N#Cc1cccc2c1-c1ccccc1C2	96% (inactive)
CN(C)NS(=O)(=O)C1CCS(=O)(=O)C1 (stereo not drawn)	93% (inactive)
COc1ccc(NC(=O)COc2cccc3c2CCN(C)C3=O)cc1	90.3% (inactive)
Cc1ccc(NC(=O)Nc2c(C)noc2-c2ccc(C(F)(F)F)cc2)cc1	97.4% (inactive)
CCN1CCN(C(c2cccnc2)c2c(NC(C)=O)sc3c2CCCC3)CC1 (stereo not drawn)	109% (inactive)
Cn1c(=O)c2cc3c(=O)n(C)c(=O)c3cc2c1=O	101% (inactive)
CCOC(=O)c1cn[nH]c1NC(=S)Nc1ccccc1	98.6% (inactive)
COC(=O)C1CC2=CC(=O)CCC2(C)C2C(O)CC3(C)C(CCC34CCC(=O)O4)C12 (stereo not drawn)	103% (inactive)
COCn1c(=O)[nH]c2ccccc21	91.1% (inactive)
CC(C)N1C(=O)CNC1=S	98% (inactive)
Cc1cccc(N2CCN(C(=O)N(C)C)CC2)c1C	77.7% (inactive)
CCc1ccc(NC(=O)C(CC)CC)cc1	97.6% (inactive)
N#Cc1c(NC(=S)NC(=O)c2ccco2)sc2c1CCCC2	97.3% (inactive)
CN(C)c1ccc(C=NCC(O)CN=Cc2ccc(N(C)C)cc2)cc1 (stereo not drawn)	97.1% (inactive)
COc1c(C(=O)O/N=C(\N)c2cccs2)csc1Cl	95.1% (inactive)
CCSc1nc2ccccc2c(=O)n1C	96.2% (inactive)
Cc1cc(C)cc(C(=O)NC(=S)Nc2ccc3[nH]c(=O)[nH]c3c2)c1	98.5% (inactive)
CN(C)C(C#N)c1cn(C)c2ccccc12 (stereo not drawn)	94.2% (inactive)
Cc1nc(NNC(=O)c2ccccc2)cc(-c2ccccc2)n1	91.7% (inactive)
CN1CCN(C(=O)c2ccccc2NC(=O)c2ccc(Cl)cc2)CC1	100% (inactive)
